PubChem BioAssay AID540333 (Southern Research Specialized Biocontainment Screening …, 2011)
Hit rate of the full screen: of about 10,000 compounds, about 320 (3.2%) were called active. Rule as the data show it: active = CPE inhibition mostly above about 9.1% (no sharp cut-off); inactive = mostly below about 7.2%. The list comes from a sample in which actives are over-represented; it also holds similar structures and randomly drawn compounds.

Assay: antivirals protecting cells from dengue CPE – CPE readout, HTS (AID 540333)
Conditions: Dengue virus CPE inhibition in host cells, at 20 µM; active compounds read high

| SMILES | CPE inhibition |
| --- | --- |
| O=C(OCC(=O)N1CCCCC1)c1cc(NS(=O)(=O)c2ccc(Cl)c([N+](=O)[O-])c2)ccc1O | 0.48% (inactive) |
| Cc1cc(-c2n[nH]c(=S)n2/N=C/c2cccc([N+](=O)[O-])c2)n[nH]1 | 0.265% (inactive) |
| COc1cccc(NC(=O)CCSc2ccc(C)cc2)c1 | inactive |
| Cc1ccc(NC(=O)CSc2ccccc2NC(=O)c2ccccc2Cl)cc1Cl | 9.34% (inactive) |
| Cc1ccc(C(C(=O)NC2CCCCC2)N(C(=O)Cc2c[nH]c3ccccc23)c2ccccc2C)o1 (stereo not given) | 3.84% (inactive) |
| O=C(COC(=O)c1oc2ccccc2c1COc1ccccc1)NCCN1C(=O)CSC1=O | 1.47% (inactive) |
| CCC(C)NC(=O)Cn1c(COc2ccc(Cl)cc2Cl)nc2ccccc21 (stereo not given) | 13.4% (active) |
| C[C@@H](NC(=O)c1nc[nH]c1C(=O)OCc1ccccc1)c1ccccc1 | 0.97% (inactive) |
| COC(=O)c1c(NC(NC(=O)C(C)C)C(Cl)(Cl)Cl)sc2c1CCC2 (stereo not given) | 13.8% (active) |
| CCOC(=O)c1c(NC(=S)Nc2ccc(OC)cc2)sc2c1CCC2 | inactive |
| O=C(CCC(=O)NCCCc1ccccc1)NCCCc1ccccc1 | inactive |
| O=C(c1cnn(C(=O)c2ccccc2)c1)c1ccccc1O | 2.51% (inactive) |
| Cc1ccc(C(c2nnnn2C2CCCC2)N2CCc3ccccc32)cc1 (stereo not given) | 18.1% (active) |
| COc1cc(/C=C2/C(=O)NN(c3ccc(Cl)cc3)C2=O)ccc1OC(=O)c1ccco1 | 8.14% (active) |
| COc1ccc(CCNC(=O)c2ccccc2N(C)S(=O)(=O)c2ccccc2)cc1 | inactive |
| CC(=O)Nc1ccccc1C(=O)C(=O)Nc1cccc(C(=O)NCc2ccccc2)c1 | inactive |
| Cc1ccc(-n2c(SCC(=O)Nc3cccc(S(N)(=O)=O)c3)nc3ccccc32)cc1 | 10.4% (inactive) |
| Cc1ccc(C=Nc2ccccc2C(=O)Nc2ccccc2)cc1 | 0.36% (inactive) |
| CCOC(=O)C1=C(O)/C(=C/c2ccc(OCC(=O)O)c(OCC)c2)SC1=Nc1ccc(OC)cc1 | 0.63% (inactive) |
| Cc1cc(C)nc(NC(=NCCc2c[nH]c3ccccc23)NC(=O)Nc2ccc(Cl)c(Cl)c2)n1 | 7.48% (inactive) |
| COc1ccc(C)cc1NCC(=O)Nc1ccc(C(C)(C)C)cc1 | 15.4% (active) |
| CC(Sc1nnc(-c2ccccc2)c(-c2ccccc2)n1)C(=O)Nc1ncc(Cl)cc1Cl (stereo not given) | 0.725% (inactive) |
| COc1ccc(C(=O)/C(C#N)=N/Nc2ccccc2[N+](=O)[O-])cc1 | 1.92% (inactive) |

| SMILES | CPE inhibition |
| --- | --- |
| COc1cc2cc(CN(Cc3cccs3)C(=S)Nc3ccccc3)c(=O)[nH]c2cc1OC | 6.21% (inactive) |
| O=C(NCC1CCCO1)C(c1cccs1)N(Cc1ccccc1)C(=O)c1ccc(-c2ccccc2)[nH]1 (stereo not given) | 8.12% (inactive) |
| Cc1ccc(C)c(NC(=O)CSc2nnc(-c3n[nH]c4ccccc34)o2)c1 | 0.235% (inactive) |
| CC1(C)C=C(c2ccc(C=O)s2)CC(C)(C)N1C=O | 0.13% (inactive) |
| O=C(CNC(=O)C12CC3CC(CC(C3)C1)C2)N1CCN(S(=O)(=O)/C=C/c2ccccc2)CC1 | 0.155% (inactive) |
| S=C(NCCN1CCOCC1)Nc1ccccc1Cl | inactive |
| CC(=O)N1c2ccccc2[C@H](C)[C@H]1C | inactive |
| CC(C)(C)c1ccc(S(=O)(=O)N2CCCCC2)cc1 | 9.75% (active) |
| CCCCn1c(O)c(N=NC(=O)c2ccco2)c2ccccc21 | inactive |
| CCSc1nnc(CNC(=O)C23CC4CC(CC(C4)C2)C3)n1C1CCCCC1 | 5.44% (inactive) |
| O=S(=O)(NC1CCCCC1Sc1ncccn1)c1ccccc1 (stereo not given) | inactive |
| O=C(COC(=O)/C=C/c1ccccc1Cl)NC(=O)Cc1ccccc1 | 0.12% (inactive) |
| Cc1ccc(NC(=O)CSc2nn(-c3ccc(Cl)cc3)c(=S)s2)cc1S(=O)(=O)N(C)C | 2.52% (inactive) |
| Cc1cc2cc(CN(Cc3cccs3)C(=S)NCC3CCCO3)c(=O)[nH]c2cc1C (stereo not given) | 18.4% (active) |
| O=C1N(c2ccccc2)C(c2ccc(Cl)cc2)N2CCCN12 (stereo not given) | 0.355% (inactive) |
| CCOC(=O)c1sc(NC(=S)NC(=O)c2ccccc2)c(C(=O)OCC)c1C | 3.5% (inactive) |
| N#Cc1c(-c2ccc(Cl)cc2)c(C#N)c(=O)n(N)c1N | 0.43% (inactive) |
| Cc1cc(C)nc(N/N=C/C2=C(N3CCOCC3)C(=C\c3ccc(Cl)cc3)/CC2)n1 | 15.6% (active) |
| Cc1ccc(S(=O)(=O)N2CCCCCC2)cc1[N+](=O)[O-] | inactive |
| CC(=O)Oc1ccc(N(C(C)=O)S(=O)(=O)c2cc([N+](=O)[O-])ccc2C)cc1 | inactive |
| CCC(=O)Nc1ccc(NC(=O)/C=C/c2ccc(Cl)cc2)cc1 | 21.6% (active) |
| Cn1c(=NC(=O)c2ccccc2[N+](=O)[O-])sc2cc(S(C)(=O)=O)ccc21 | 2.59% (inactive) |
| CC(=O)c1c(C)[nH]c(C(=O)Nc2nc(-c3ccc(Cl)cc3)cs2)c1C | 26.9% (active) |

| SMILES | CPE inhibition |
| --- | --- |
| COc1cccc(-c2c(-c3cc(OC)cc(OC)c3)n(C)c3ccc(Br)cc23)c1 | 1.34% (inactive) |
| CCC1Nc2ncnc(N3CCOCC3)c2N(Cc2ccc(Br)cc2)C1=O (stereo not given) | inactive |
| N#Cc1ccc(C(=O)Nc2cc(S(=O)(=O)Nc3ccc(Cl)cc3)ccc2N2CCCCC2)cc1 | 7.53% (active) |
| CCOP(=O)(OCC)C(NC(=O)Nc1ccccc1)C(N)=O (stereo not given) | 1.93% (inactive) |
| CC/C(=N\NC(=O)C(N)=O)c1ccccc1O | inactive |
| COc1cccc(NC(=O)CN2C(=O)C(c3ccc(C)cc3)=NC23CCCCCC3)c1 | 3.59% (inactive) |
| CCOc1cc(/C=N/NC(=O)CSc2nncn2C)ccc1OC(=O)c1ccc(Cl)cc1 | 1.75% (inactive) |
| O=C(Nc1nc2ccccc2s1)c1cc(-c2ccco2)nc2ccccc12 | 5.33% (inactive) |
| O=C(Nc1nc(-c2ccc(-c3ccccc3)cc2)cs1)C1=COCCO1 | 1.39% (inactive) |
| Cc1ccc(-n2c(SCC(=O)N3c4ccccc4Sc4ccccc43)nnc2-c2ccncc2)cc1 | 13.2% (active) |
| O=S(=O)(c1ccc(-c2csc(Nc3ccc(Br)cc3)n2)cc1)N1CCCC1 | 5.89% (inactive) |
| O=C1c2ccccc2C(=O)c2c1cccc2N1CCCC1 | 0.885% (inactive) |
| COc1ccccc1NC(=O)C1=C(C)NC2=C(C(=O)CC(c3ccc(OC)c(OC)c3)C2)C1c1coc2ccccc2c1=O (stereo not given) | 5.03% (inactive) |
| O=C(O)CC(CC(=O)O)c1ccsc1 | inactive |
| Cn1cnnc1SCC(=O)Nc1cc(S(=O)(=O)N2CCCCCC2)ccc1Cl | inactive |
| COc1cccc(-c2c(-c3cc(OC)cc(OC)c3)n(C)c3ccc(-c4ccc5[nH]ccc5c4)cc23)c1 | 2.75% (inactive) |
| CCOC(=O)c1c(-c2ccc(F)cc2)csc1NC(=O)CCN1C(=O)c2ccccc2C1=O | 1.4% (inactive) |
| CCOC(=O)N1CCN(CC(O)COc2ccc(C)cc2C(C)(C)C)CC1 (stereo not given) | 2.44% (inactive) |
| COC(=O)c1c(NC(=O)CN2C(=O)NC(CCc3ccccc3)C2=O)sc2c1CCCCC2 (stereo not given) | 25.6% (active) |
| CCCCN(C)C(=S)Nc1ccc(Oc2ccccc2)cc1 | 3.21% (inactive) |
| COc1ccc([C@@H]2C(C#N)=C(N)S[C@@H](c3ccccc3)[C@@H]2[N+](=O)[O-])cc1 | 0.405% (inactive) |
| CS(=O)(=O)N(CC(=O)N/N=C/c1ccco1)c1ccccc1Br | 0.19% (inactive) |
| CC1c2ccccc2SC(CCCN(C)C)c2ccccc21 (stereo not given) | inactive |

| SMILES | CPE inhibition |
| --- | --- |
| O=C(COC(=O)CC(c1ccccc1)c1ccccc1)Nc1cccc(F)c1 | inactive |
| O=C1c2ccccc2NC(c2ccc(-c3cccc([N+](=O)[O-])c3)o2)N1O (stereo not given) | 0.135% (inactive) |
| CC(C)(C)[C@H]1C=C(C(=O)NCc2ccccc2)O[C@@H](OCCCCO)C1 | 0.655% (inactive) |
| O=C1[C@H]2[C@@H](c3ccc(F)cc3)N3C(=O)N(c4ccc(Br)cc4)C(=O)[C@@]3(Cc3ccc(Cl)cc3)[C@H]2C(=O)N1C1CCCCC1 | 46% (active) |
| O=C(Cn1c(COc2ccccc2)nc2ccccc21)Nc1cc(Cl)ccc1Cl | 5.49% (inactive) |
| COc1cc(NS(=O)(=O)c2ccc(Cl)cc2)c(C(=O)O)cc1OC | 0.06% (inactive) |
| CCOC(=O)c1c(C)[nH]c(C(=O)COC(=O)[C@H](C)NC(=O)c2ccccc2Cl)c1C | 0.24% (inactive) |
| Cn1nccc1C(=O)Nc1ccn(C23CC4CC(CC(C4)C2)C3)n1 | 1.19% (inactive) |
| S=C(NCC1CCCO1)Nc1ccc(Cl)cc1 (stereo not given) | 0.15% (inactive) |
| COc1ccc(C(C(=O)Nc2ccc3c(c2)OCO3)N(C)C(=O)Cc2c[nH]c3ccccc23)cc1 (stereo not given) | 25.8% (active) |
| Cc1cc(C)cc(-n2c(C)cc(/C=C3\C(=N)N4N=C(CC(C)C)SC4=NC3=O)c2C)c1 | 15.1% (active) |
| COC(=O)CNC(c1ccccc1)c1cc(C)ccc1NC(=O)c1cccc(Cl)c1 (stereo not given) | 3.54% (inactive) |
| O=C1C2C(c3ccccc3)(C(=O)N1c1ccc(Cl)cc1)C2(c1ccccc1)c1ccccc1 (stereo not given) | 1.7% (inactive) |
| CCOc1ccc(N=C2NC(=O)/C(=C/C(=O)OC)S2)cc1 | 0.935% (inactive) |
| COc1ccc(-c2cc(C(=O)OCC(=O)Nc3ccc4c(c3)OCO4)c3ccccc3n2)cc1 | 0.175% (inactive) |
| CCCCCCSc1ccc([C@@H]2[C@@H]3C(=O)N(CC)C(=O)[C@@H]3[C@]3(C(=O)OC)CCCCN23)cc1 | 16.4% (active) |
| CCN1CCN(C(=S)NC(C)c2ccccc2)CC1 (stereo not given) | inactive |
| O=C(CNc1cc(S(=O)(=O)N2CCCC2)ccc1OCC(F)(F)F)Nc1cccc(C(F)(F)F)c1 | 15.3% (active) |
| O=C(NC(=S)NC1CCCC1)c1ccccc1Br | 0.11% (inactive) |
| Cc1ccc(NC(=O)CSc2ccccc2NC(=O)c2ccccc2)cc1Cl | 2.96% (inactive) |
| N#CC(C#N)=Cc1ccc(-c2ccc(S(=O)(=O)N=C(N)N)cc2)o1 | 0.46% (inactive) |
